High-throughput results as filed in PubChem.
Most compounds without a hit are left out; they make up all but 1.5% or so of the library.
WRN inhibitor – WRN helicase (human) inhibition; 360,000 compounds, 0.46% hits; AID 651768; Potency, µM (titrated, usually from 114 µM), inactives show at the highest dose activity change, negative = inhibition, hits mostly inhibitors; WRN helicase unwinding, fluorescent forked duplex, kinetic; Q14191; note: potency is the fitted concentration of half-maximal effect; nearly all actives have a fitted effect of over 55% in size
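Fluorescence dequenching readout, ex 525 nm/em 598 nm, kinetic mode: forked duplex DNA (100 nM final) with adjacent fluorophore and quencher unwound by WRN (20 nM final) with 2 mM ATP. Compound preincubation 15 min, room temperature.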
APEX1 inh – blocks human APE1 abasic DNA cleavage | recombinant APE1, TAMRA/BHQ-2 abasic DNA cleavage fluorescence | Potency, µM (series often up to 65.8 µM), for inactives: at the highest dose activity change, negative = inhibition, hits mostly inhibitors | 350,000 compounds, 0.35% hits;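 note: potency is the fitted concentration of half-maximal effect; plate controls were vehicle for no effect and reference inhibitor for full effect; nearly all actives have a fitted effect of over 55% in size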
Target sequence (P27695 whole entry, looked up): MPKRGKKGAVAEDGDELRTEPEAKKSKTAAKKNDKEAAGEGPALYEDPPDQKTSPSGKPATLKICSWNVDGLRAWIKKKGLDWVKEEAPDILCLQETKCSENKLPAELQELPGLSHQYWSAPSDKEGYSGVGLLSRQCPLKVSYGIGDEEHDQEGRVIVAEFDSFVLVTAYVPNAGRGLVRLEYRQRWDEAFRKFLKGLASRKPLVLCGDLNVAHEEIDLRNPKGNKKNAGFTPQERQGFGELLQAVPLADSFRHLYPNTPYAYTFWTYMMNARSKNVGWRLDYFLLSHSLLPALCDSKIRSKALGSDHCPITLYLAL
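Substrate: short duplex with […] THF abasic site, 5'-TAMRA and 3'-BHQ-2, 50 nM final. APE1 at 0.75 nM, preincubated 15 min RT with compound. Fluorescence increase from first to third read measured activity.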
BLM helicase inh – blocks DNA unwinding by human BLM helicase | P54132 | recombinant BLM DNA unwinding, fluorescence dequenching | Potency, µM (doses to about 56.1 µM), inactives show at the highest dose activity change, negative = inhibition, most hits filed as inhibitors | 350,000 compounds, 0.2% hits | AID 2528;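 note: potency is the fitted concentration of half-maximal effect; plate controls were vehicle for no effect and no enzyme for full effect; nearly all actives have a fitted effect of over 35% in size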
RECQ1 inh-1 – RECQ1 (human) helicase inhibition. Potency, µM (highest dose often 57.3 µM), for the others: at the top dose activity, negative = inhibition, actives largely listed as inhibitors. AID 2549. RECQ1 DNA unwinding, red fluorescence kinetic read. 240,000 compounds, 0.54% hits;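 note: potency is the fitted concentration of half-maximal effect; plate controls were vehicle for no effect and no enzyme for full effect; nearly all actives have a fitted effect of over 30% in size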
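50 nM RECQ1T1 preincubated 15 min with compound in Tris pH 8.0 buffer with MgCl2, DTT, Tween-20 and 2.5 ug/ml poly(dI-dC); started with 200 nM TAMRA/BHQ-2 forked duplex and 2 mM ATP. Unwinding read as fluorescence (525/598 nm), two reads 2 h apart.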
PI5P4K alpha inh – blocks human PI5P4K alpha kinase activity | P48426 | PI5P4Kalpha enzyme, ADP-Glo luminescence, 60 min; active compounds read low | max response, % | 330,000 compounds, 1.2% hits; active = max response of -50% or lower; inconclusive = between -30% and -50%; inactive = -30% or higher; note: value at the top dose of about 77 µM
Target sequence (P48426 whole entry, looked up): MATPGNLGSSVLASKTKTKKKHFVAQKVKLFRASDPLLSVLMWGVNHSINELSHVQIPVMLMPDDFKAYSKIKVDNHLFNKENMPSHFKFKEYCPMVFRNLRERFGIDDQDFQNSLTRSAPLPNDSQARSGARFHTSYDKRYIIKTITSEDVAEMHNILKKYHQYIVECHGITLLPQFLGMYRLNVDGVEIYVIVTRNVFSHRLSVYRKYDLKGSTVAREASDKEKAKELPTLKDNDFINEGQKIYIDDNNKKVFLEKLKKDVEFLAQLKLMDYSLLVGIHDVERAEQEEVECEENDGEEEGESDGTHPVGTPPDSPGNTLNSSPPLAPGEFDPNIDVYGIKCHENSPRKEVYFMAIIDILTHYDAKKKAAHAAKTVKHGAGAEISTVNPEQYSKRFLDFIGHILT
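PI5P4Kalpha ADP-Glo assay; 5 microM ATP final; 60 min RT reaction; HEPES pH 7.4/EGTA/CHAPS, 5% DMSO; controls lacking substrate or enzyme; luminescent end-point.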
FEN1 inhibitor – blocks human flap endonuclease 1; 390,000 compounds, 0.35% hits; AID 588795; P39748; Potency, µM (doses to about 114 µM), without a hit: at the top dose activity change, negative = inhibition, actives largely listed as inhibitors; Recombinant FEN1 flap cleavage, fluorescence, 15 min; note: potency is the fitted concentration of half-maximal effect; nearly all actives have a fitted effect of over 65% in size
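Compounds are tested as a concentration series against 10 nM FEN1; after a 15 min room-temperature preincubation, 50 nM substrate starts cleavage, with plate reads at 0 and 15 min. Normalized responses are fitted by a Hill equation.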
RECQ1 conf – confirmation of human RECQ1 helicase inhibitors | Potency, µM (highest dose often 229 µM), for the others: at the highest dose activity change, negative = inhibition, usual class: inhibitors | RECQ1 helicase DNA unwinding, fluorescence | 610 compounds, 28% hits | shares compounds with RECQ1 inh-1; note: potency is the fitted concentration of half-maximal effect; nearly all actives have a fitted effect of over 45% in size
ADP FP counter – ADP displacement flagged in RECQ1 inhibitor counter-screen. shares compounds with RECQ1 inh-1. ADP fluorescence polarization displacement counterscreen. Potency, µM (titrated, usually from 228 µM), inactives show at the top dose activity change, negative = inhibition, actives largely listed as inhibitors. 530 compounds, 27% hits. AID 2711; note: potency is the fitted concentration of half-maximal effect; nearly all actives have a fitted effect of over 45% in size
RECQ1 inh-2 – RECQ1 helicase inhibition confirmed, round 2 | shares compounds with RECQ1 inh-1 | recombinant RECQ1 DNA unwinding, red fluorescence | Potency, µM (top dose mostly 119 µM), without a hit: at the top dose activity, negative = inhibition, actives largely listed as inhibitors | 1,100 compounds, 15% hits | AID 504841; note: potency is the fitted concentration of half-maximal effect; nearly all actives have a fitted effect of over 50% in size
Starred values were filed as active, the others as inactive; i = inactive; ? = inconclusive; · = not tested or not shown; ! = not confirmed by another sample; [ ] = another dose, or the depositor's remark. Unless noted, calls come from the whole dose curve; as a rule, active = well fitted curve in the direction sought with a large enough effect; inconclusive = small, poorly fitted or top-dose-only effect, or another doubt; inactive = no such curve, though single readings can be large; an effect the other way counts as inactive or inconclusive. Unless noted, % is set by controls: 0 for no effect and ±100 for the full control effect.

SMILES | WRN inhibitor | APEX1 inh | BLM helicase inh | RECQ1 inh-1 | PI5P4K alpha inh | FEN1 inhibitor | RECQ1 inh-2 | others
COc1ccc(CCn2c(=S)[nH]c(=O)c3[nH]cnc32)cc1OC | · | · | · | · | · | 5.4% | ·
C=CCNc1oc(-c2ccc(F)cc2)nc1C#N | · | 49.1% | · | · | · | · | ·
Cc1ccc(S(=O)(=O)Nc2ccc(N3CCCCC3)cc2)cc1 | -15.5% | 4.8% | -7.3% | ? | 0.6 | -2.5% | -8.3%
CCCS(=O)(=O)NCCc1sc2nc(-c3ccc(Cl)cc3)nn2c1C | · | · | 1.5% | · | · | -7.6% | ·
O=C(N=c1ccn(-c2nc3ccccc3nc2NS(=O)(=O)c2ccc(Cl)cc2)cc1)c1cccs1 | -2.9% | -8.9% | -9.7% | ? | -3.1 | -0.8% | -22.7%
CCCCCc1c(C)nc(Nc2ccccc2)[nH]c1=O | -1.6% | 15.1% | -4.9% | i | 0.4 | -7.7% | ·
Nc1ccc(N2CCOCC2)c2nonc12 | -21.2% | ? | 31.6µM* | ? | -20.8 | ? | 0.3%
Cc1ccc(NC2=Nc3ccccc3N3C2=Nc2c(c(C)nn2-c2ccccc2)C3c2ccc(O)c(O)c2)cc1 (configuration not stated) | -17.6% | 0.0% | -13.9% | 31.6µM* | -74.7* | 5.7% | ?
Cc1c2c(=O)n(-c3nc4ccccc4s3)nc-2cc(O)n1Cc1ccccc1 | -8.9%[11.6 µM] | ? | 15.8µM* | 22.4µM* | -78.5* | ? | -6.4% | RECQ1 conf=44.7µM*;ADP FP counter=47.7%[91.9 µM]
COc1ccc(CN2C(=O)c3ccccc3C2C(=O)NC2CCCC(C)C2C)c(OC)c1 (configuration not stated) | 4.1% | 0.8% | -9.3% | 3.16µM* | 0.4 | 3.1% | -10.2% | RECQ1 conf=-5.9%[114 µM];ADP FP counter=18.9%[91.9 µM]
O=C(c1ccco1)N1CCN(C(=O)c2cc(-c3ccncc3)nc3ccc(Br)cc23)CC1 | -12.8% | · | · | · | -9.3 | -1.6% | ·
Cc1onc(-c2c(F)cccc2Cl)c1C(=O)NCc1ccco1 | 3.1% | -8.7% | -0.5% | -0.9% | 0.9 | 7.7% | ·
CCOc1cc(C(=O)Nc2cccc3cccnc23)cc(OCC)c1OCC | · | · | -8.6% | · | · | -27.3% | ·
CN(c1ccc(F)cc1)S(=O)(=O)c1ccc(Cl)c(C(=O)Nc2ccc3c(c2)CCC3)c1 | -22.3% | 10.1% | -2.1% | 31.6µM* | -1.5 | 3.0% | -16.1%
O=C(/C=C/c1ccco1)NC1CCCC1 | 2.1% | ? | -7.4% | -0.6% | -20.4 | 3.6% | ·
COc1cccc(Cn2c(CNS(=O)(=O)c3ccc(C(C)(C)C)cc3)nc3cccnc32)c1 | · | · | -4.9% | · | · | -8.0% | ·
CC1(C)CC2CC(C)(CN2S(=O)(=O)c2ccc(C(=O)Nc3cccc(S(=O)(=O)N4CCOCC4)c3)cc2)C1 (configuration not stated) | -6.0% | -0.7% | -7.5% | -1.7% | 11.6 | 0.6% | · | RECQ1 conf=-11.8%;ADP FP counter=1.2%
O=C(NCCN1CCN(c2cccc(Cl)c2)CC1)C1CCCN(S(=O)(=O)c2cnc[nH]2)C1 (configuration not stated) | 0.1% | 11.4% | -0.1% | -13.9% | -0.3 | 5.2% | ·
O=C(COc1cccc2ccccc12)Nc1cc(Cl)ccc1C(=O)O | ? | 3.7% | -8.2% | · | ? | -12.9% | ·
Cc1c(-n2c(SC(C)C(=O)NC(N)=O)nc3ccccc3c2=O)c(=O)n(-c2ccccc2)n1C (configuration not stated) | 2.1% | 3.8% | 4.2% | -2.2% | -6.1 | 5.4% | · | RECQ1 conf=0.5%;ADP FP counter=4.7%
COc1ccccc1CNC(=O)CCCCn1c(=O)c2ccccc2n(CC(=O)Nc2cccc(Cl)c2)c1=O | · | · | -6.4% | · | · | 14.1% | ·
O=C(Nc1ccc(N2CCOCC2)c2nonc12)C1CCCC1 | -4.1% | -5.3% | -0.4% | 0.4% | -27.7 | 0.8% | ·
O=S(=O)(c1cccc(-c2n[nH]c(=S)n2-c2ccccc2)c1)N1CCCC1 | · | -8.2% | · | · | · | · | ·
CC(=O)Oc1ccc(-c2cc3ccccc3oc2=O)cc1 | -1.7% | · | · | · | 3.4 | 4.7% | ·
Nc1ccc(N2CCCCCC2)cc1 | · | ? | -12.4% | 14.1µM* | · | · | · | RECQ1 conf=-3.4%[114 µM]
SMILES | WRN inhibitor | APEX1 inh | BLM helicase inh | RECQ1 inh-1 | PI5P4K alpha inh | FEN1 inhibitor | RECQ1 inh-2 | others
CCC(=O)N1CCc2cc(Br)cc(S(=O)(=O)N3CCCC(C(=O)NCc4ccc(OC)cc4)C3)c21 (configuration not stated) | · | · | -5.0% | · | · | -2.4% | ·
NCCCCCN | · | -4.4% | 4.2% | -6.1% | · | · | ·
COc1ccc(CNCC(O)(c2ccc(Cl)cc2)c2ccc(Cl)cc2)cc1OC | -15.2% | -1.6% | -14.1% | 14.1µM* | 0.1 | -12.7% | · | RECQ1 conf=?;ADP FP counter=22.4µM*
CC(=O)c1ccc(N2C(=O)N(Cc3cccc(C(F)(F)F)c3)c3ccccc3S2(=O)=O)cc1 | · | · | -6.2% | · | · | -4.3% | ·
COc1ccc(Cl)cc1C(=O)NCCN(C)C | -8.0% | 3.8% | 3.4% | -2.9% | 3.6 | -3.2% | ·
COc1ccccc1CC(=O)Nc1nc(-c2ccc(F)c(F)c2)cs1 | -20.2% | 17.3% | -8.9% | · | 3.1 | 0.5% | ·
O=S(=O)(c1ccccc1)c1nc(NC2CC2)sc1Cl | 2.8% | 16.8% | -1.7% | 39.8µM* | -4.1 | 12.1% | -5.0%
